# According to PubChem BioAssay (NCATS):
# Values joined by “and” are separate entries in the source; they are usually repeats but may differ in a detail not shown here. Equal values may be shown once. Results filed as inconclusive are left out. Entries that show only a call come without a potency. Active and inactive are the calls of the source. Unless noted, the call rests on the fitted dose curve; in most records, active means well fitted curve in the direction sought with a large enough effect; inconclusive means small, poorly fitted or top-dose-only effect, or another doubt; inactive means no such curve, though single readings can be large; an effect the other way counts as inactive or inconclusive.
# Columns and labels:
# [1] = target: Voltage-gated inwardly rectifying potassium channel KCNH2 (Homo sapiens) (UniProt Q12809); test: qHTS Assay for Small Molecule Inhibitors of the Human hERG Channel Activity (AID 588834);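 further: lower thallium flux fluorescence means stronger hERG block; nearly all actives have a fitted effect of over 50% in size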; further: potency means the concentration at half of the fitted maximal effect
# How it was run: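 hERG-BacMam U2OS, 2000 cells/well; 0.7X FluxOR loading 1 hr RT dark; cpd ~10 min 37 °C; stim buffer; FDSS fluorescence 2 min @ 1 s; AC50 Hill fit.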
# [2] = target: Retinoic acid receptor RXR-alpha (Homo sapiens) (UniProt P19793); test: qHTS assay for small molecule agonists of retinoid X receptor alpha signaling (AID 588544; calls by dose curve)
# [3] = target: Thyroid hormone receptor beta (Homo sapiens) (UniProt P10828); test: qHTS assay for small molecule agonists of thyroid hormone receptor beta signaling (AID 588545; calls by dose curve)
# How it was run: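 Efficacy and EC50 values derive from Hill fits of qHTS titration data, normalized to 10 nM T3 and DMSO-only wells. HEK 293 reporter cells were stimulated for 18 hrs at 37 C, with beta-lactamase activity measured by CCF4 fluorescence.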
# [4] = qHTS assay for small molecule antagonists of retinoid X receptor alpha signaling (AID 588546; active means well fitted inhibition curve with a large enough effect in the signal ratio, with a control signal flat, not every such curve was filed as active; the % refers to the signal ratio;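 further: cells stimulated with 9-cis-retinoic acid as agonist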); conditions: HEK293T RXRa-UAS-bla, beta-lactamase ratio, antagonist mode; measured here: W530 green channel, cytotoxicity proxy
# How it was run: (§1)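 Beta-lactamase reporter inhibition, read as CCF4 fluorescence ratio (ex 405, em 460/530 nm) after 2 h at RT. HEK293T UAS-bla cells, 2500/well, were stimulated with 9-cis-RA at 500 or 100 nM final alongside test compound for 18 h at 37 C.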
# [5] = target: Retinoic acid receptor RXR-alpha (Homo sapiens) (UniProt P19793); test: as above; conditions: HEK293T RXRa-UAS-bla, beta-lactamase ratio, antagonist mode
# How it was run: as §1
# [6] = target: Luciferin 4-monooxygenase (Photinus pyralis) (UniProt P08659); test: Biochemical firefly luciferase enzyme assay for NPC (AID 624030); further: nearly all actives have a fitted effect of over 70% in size; further: potency means the concentration at half of the fitted maximal effect
# How it was run: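 Counter-screen for direct inhibition of the luciferase enzyme by approved-drug library compounds, run at 10 nM enzyme in 50 mM Tris acetate (final). Luminescence was read within 5 min of enzyme-buffer addition and normalized to PTC124 versus DMSO (0%).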
# [7] = S16 Schwann cell viability assay (CellTiter-Glo assay) (AID 624031); further: nearly all actives have a fitted effect of over 70% in size; further: potency means the concentration at half of the fitted maximal effect
# How it was run: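 Native S16 Schwann cells (rat), serum-containing medium, overnight attachment then 24 h drug exposure at 37 °C/5% CO2. CellTiter-Glo ATP signal; normalized to cell-free and vehicle wells.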
# [8] = S16 Schwann cell PMP22 intronic element firefly luciferase assay (AID 624032); further: nearly all actives have a fitted effect of over 30% in size; further: potency means the concentration at half of the fitted maximal effect
# How it was run: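 Rat S16 Schwann cells stably carrying a PMP22 intronic element-driven Fluc reporter were seeded overnight, then exposed to compounds for 24 h at 37 °C. Luminescence was normalized to PTC124 (positive control) and DMSO (0% activity).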
# [9] = target: Thyroid hormone receptor beta (Homo sapiens) (UniProt P10828); test: qHTS assay for small molecule antagonists of thyroid hormone receptor beta signaling (AID 588547; active means well fitted inhibition curve with a large enough effect in the signal ratio, with a control signal flat, not every such curve was filed as active; the % refers to the signal ratio; further: potency means the concentration at half of the fitted maximal effect;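 on activity change % (negative = inhibition): cells stimulated with 0.4 nM T3 agonist during compound exposure; series mostly up to about 77 µM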); conditions: TR-UAS-bla HEK293, beta-lactamase ratio, antagonist mode, 18 h
# How it was run: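 TR-UAS-bla GripTite HEK293 cells in 2% charcoal/dextran FBS medium were preincubated 4 h at 37 C, given compound (0.59 nM to 92 uM) plus 0.4 nM T3 (final) for 18 h, then CCF4 for 2 h at RT; Hill fit gave IC50.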
# [10] = S16 Schwann cell PMP22 intronic element beta-lactamase assay (AID 624044; calls by dose curve; further: nearly all actives have a fitted effect of over 15% in size)
# How it was run: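 Rat S16 Schwann cells with beta-Lac driven by a PMP22 intronic element, compound-treated 24 h at 37 °C. LiveBLAzer FRET B/G read: 460 nm normalized to potassium clavulanate vs DMSO; 535 nm FRET as viability; concentration-effect curves classified.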
# Chain of Retinoic acid receptor RXR-alpha (Homo sapiens) (P19793 whole entry, looked up): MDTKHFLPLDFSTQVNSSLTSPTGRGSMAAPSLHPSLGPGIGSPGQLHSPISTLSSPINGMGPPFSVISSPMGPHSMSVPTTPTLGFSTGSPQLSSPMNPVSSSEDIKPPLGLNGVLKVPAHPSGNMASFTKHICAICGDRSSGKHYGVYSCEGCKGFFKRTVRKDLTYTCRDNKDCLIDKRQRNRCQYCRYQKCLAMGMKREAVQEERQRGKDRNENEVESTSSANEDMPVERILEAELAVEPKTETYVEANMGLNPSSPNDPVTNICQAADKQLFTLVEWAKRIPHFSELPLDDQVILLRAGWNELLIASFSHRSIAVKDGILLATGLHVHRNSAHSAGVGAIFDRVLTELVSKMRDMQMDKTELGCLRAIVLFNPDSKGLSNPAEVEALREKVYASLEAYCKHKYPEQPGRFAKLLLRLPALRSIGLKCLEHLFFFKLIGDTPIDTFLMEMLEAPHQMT
# Chain of Luciferin 4-monooxygenase (Photinus pyralis) (P08659 whole entry, looked up): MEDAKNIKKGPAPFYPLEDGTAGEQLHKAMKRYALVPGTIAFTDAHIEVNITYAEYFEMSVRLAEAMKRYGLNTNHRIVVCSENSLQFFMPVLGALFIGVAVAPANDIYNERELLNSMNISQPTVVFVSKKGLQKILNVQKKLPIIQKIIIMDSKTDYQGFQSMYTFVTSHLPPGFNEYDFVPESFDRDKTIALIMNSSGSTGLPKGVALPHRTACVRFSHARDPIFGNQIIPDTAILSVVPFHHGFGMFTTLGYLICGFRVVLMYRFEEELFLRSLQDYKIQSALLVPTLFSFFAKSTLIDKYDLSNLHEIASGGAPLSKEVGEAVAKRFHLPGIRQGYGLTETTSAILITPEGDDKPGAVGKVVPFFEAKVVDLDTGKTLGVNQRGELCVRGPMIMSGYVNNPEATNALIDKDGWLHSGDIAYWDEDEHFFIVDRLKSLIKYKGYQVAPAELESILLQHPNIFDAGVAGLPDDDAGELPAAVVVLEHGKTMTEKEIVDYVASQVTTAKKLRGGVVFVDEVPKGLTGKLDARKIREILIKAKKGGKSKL
# Chain of Thyroid hormone receptor beta (Homo sapiens) (P10828 whole entry, looked up): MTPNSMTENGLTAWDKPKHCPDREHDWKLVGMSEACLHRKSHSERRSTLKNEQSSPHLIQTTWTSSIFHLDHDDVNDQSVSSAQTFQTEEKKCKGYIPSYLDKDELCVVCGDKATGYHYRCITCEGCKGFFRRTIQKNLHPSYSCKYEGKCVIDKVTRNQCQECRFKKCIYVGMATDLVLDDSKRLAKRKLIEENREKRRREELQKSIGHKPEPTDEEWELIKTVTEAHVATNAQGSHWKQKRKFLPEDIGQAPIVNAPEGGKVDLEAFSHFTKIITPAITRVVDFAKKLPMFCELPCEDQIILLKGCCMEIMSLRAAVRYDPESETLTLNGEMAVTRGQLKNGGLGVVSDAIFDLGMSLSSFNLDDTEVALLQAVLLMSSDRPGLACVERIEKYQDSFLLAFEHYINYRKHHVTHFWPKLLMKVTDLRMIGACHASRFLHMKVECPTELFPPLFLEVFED
# Chain of Voltage-gated inwardly rectifying potassium channel KCNH2 (Homo sapiens) (Q12809 whole entry, looked up): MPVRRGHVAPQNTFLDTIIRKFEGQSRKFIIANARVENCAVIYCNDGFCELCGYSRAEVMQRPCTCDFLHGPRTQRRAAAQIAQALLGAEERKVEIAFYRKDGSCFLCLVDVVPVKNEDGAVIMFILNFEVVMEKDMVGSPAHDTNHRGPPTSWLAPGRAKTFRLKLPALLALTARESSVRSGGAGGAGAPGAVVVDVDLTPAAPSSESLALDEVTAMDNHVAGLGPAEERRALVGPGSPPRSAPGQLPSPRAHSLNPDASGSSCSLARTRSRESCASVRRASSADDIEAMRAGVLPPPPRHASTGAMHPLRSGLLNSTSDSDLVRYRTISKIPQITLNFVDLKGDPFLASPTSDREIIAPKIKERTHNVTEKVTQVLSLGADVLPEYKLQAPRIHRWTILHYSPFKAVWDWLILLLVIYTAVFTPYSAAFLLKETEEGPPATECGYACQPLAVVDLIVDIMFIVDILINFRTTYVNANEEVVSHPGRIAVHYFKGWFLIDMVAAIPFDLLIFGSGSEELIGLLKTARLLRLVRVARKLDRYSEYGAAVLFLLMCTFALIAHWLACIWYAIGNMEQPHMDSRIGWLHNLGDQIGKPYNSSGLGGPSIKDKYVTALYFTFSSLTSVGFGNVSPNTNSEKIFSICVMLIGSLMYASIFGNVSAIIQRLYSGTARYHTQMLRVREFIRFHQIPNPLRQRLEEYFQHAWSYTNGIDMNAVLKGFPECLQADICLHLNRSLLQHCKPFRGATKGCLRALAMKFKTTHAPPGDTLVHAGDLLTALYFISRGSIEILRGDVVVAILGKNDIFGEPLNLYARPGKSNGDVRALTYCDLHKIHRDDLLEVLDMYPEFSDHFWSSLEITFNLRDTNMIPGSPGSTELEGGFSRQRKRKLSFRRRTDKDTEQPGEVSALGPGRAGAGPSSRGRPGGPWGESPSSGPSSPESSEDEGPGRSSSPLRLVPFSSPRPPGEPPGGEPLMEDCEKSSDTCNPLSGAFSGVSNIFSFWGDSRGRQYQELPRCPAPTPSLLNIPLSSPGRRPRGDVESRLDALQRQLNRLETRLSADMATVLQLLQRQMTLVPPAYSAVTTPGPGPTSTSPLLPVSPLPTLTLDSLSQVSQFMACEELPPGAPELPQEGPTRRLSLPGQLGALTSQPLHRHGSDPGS
smiles,measurement,setting,value
CCC(=O)O[C@]1(C(=O)SCF)[C@H](C)C[C@H]2[C@@H]3C[C@H](F)C4=CC(=O)C=C[C@]4(C)[C@@]3(F)[C@@H](O)C[C@@]21C,Potency,[1],inactive
CCC(=O)O[C@]1(C(=O)CCl)[C@@H](C)C[C@H]2[C@@H]3CCC4=CC(=O)C=C[C@]4(C)[C@@]3(F)[C@@H](O)C[C@@]21C,Potency,[1],inactive
NC(N)=NC(N)=NCCc1ccccc1,outcome,[2],inactive
same,outcome,[3],inactive
same,max response,[4],0.584% and 0.821%
same,max response,[5],19.7% (inactive) and -15.5% (inactive)
same,Potency,[1],inactive
same,Potency,[6],inactive
same,Potency,[7],inactive
same,Potency,[8],inactive
Cc1ncc([N+](=O)[O-])n1CCO,outcome,[2],inactive
same,outcome,[3],inactive
same,max response,[4],-7.09%
same,max response,[5],26.4% (inactive)
same,activity change % (negative = inhibition),[9],-13.7% (inactive)
same,Potency,[1],inactive
same,Potency,[6],inactive
same,Potency,[7],inactive
same,Potency,[8],inactive
CCc1cc(C(N)=S)ccn1,outcome,[2],inactive
same,outcome,[3],inactive
same,max response,[4],-0.783%
same,max response,[5],10.8% (inactive)
same,activity change % (negative = inhibition),[9],7% (inactive)
same,Potency,[1],inactive
same,Potency,[6],inactive
same,Potency,[8],inactive
same,Potency,[10],inactive
CN(C)c1ccc(C(=C2C=CC(=[N+](C)C)C=C2)c2ccc(N(C)C)cc2)cc1,outcome,[3],inactive
same,Potency,[9],28.2 µM (active)
same,Potency,[1],10 µM (active) and 12.6 µM (active)
same,Potency,[6],12.8 µM (active)
same,Potency,[7],9.07 µM (active)
same,Potency,[8],9.07 µM (active)
N[C@@H](Cc1ccc(O)c(O)c1)C(=O)O,outcome,[2],inactive
same,outcome,[3],inactive
same,max response,[4],-19.3%
same,max response,[5],0.985% (inactive)
same,activity change % (negative = inhibition),[9],-11.9% (inactive)
same,Potency,[10],inactive
COC(c1ccccc1)(c1ccccc1)[C@H](Oc1nc(C)cc(C)n1)C(=O)O,Potency,[1],inactive
C[C@@H](CN1CC(=O)NC(=O)C1)N1CC(=O)NC(=O)C1,Potency,[1],inactive
C[C@]12C=CC(=O)C=C1CC[C@@H]1[C@@H]2C(=O)C[C@@]2(C)[C@H]1CC[C@]2(O)C(=O)CO,outcome,[2],inactive
same,outcome,[3],inactive
same,max response,[4],4.53%
same,max response,[5],-10.9% (inactive)
same,activity change % (negative = inhibition),[9],-0.0632% (inactive)
same,Potency,[1],inactive
same,Potency,[6],inactive
same,Potency,[7],inactive
same,Potency,[8],inactive
same,Potency,[10],inactive
CC(=O)[C@H]1CC[C@H]2[C@@H]3CCC4=CC(=O)CC[C@]4(C)[C@H]3CC[C@]12C,outcome,[3],inactive
same,Potency,[6],inactive
CC(=O)Oc1ccccc1C(=O)Nc1ncc([N+](=O)[O-])s1,outcome,[3],inactive
same,Potency,[1],inactive
CCN1CCCC1CNC(=O)c1cc(S(N)(=O)=O)ccc1OC (configuration not stated),Potency,[1],10 µM (active)
CC1=NN(c2ccccc2)C(=O)C1,outcome,[3],inactive
same,max response,[4],3.18%
same,max response,[5],23.1% (inactive)
same,activity change % (negative = inhibition),[9],-16% (inactive) and 3.19% (inactive)
same,Potency,[1],inactive
same,Potency,[6],inactive
same,Potency,[7],inactive
same,Potency,[8],inactive
same,Potency,[10],inactive
Cc1onc(-c2ccccc2Cl)c1C(=O)N[C@@H]1C(=O)N2[C@@H]1SC(C)(C)[C@@H]2C(=O)O,Potency,[1],inactive
N=C(N)c1ccc(OCCCCCOc2ccc(C(=N)N)cc2)cc1,outcome,[2],inactive
same,outcome,[3],inactive
same,activity change % (negative = inhibition),[9],-26.1% (inactive)
same,Potency,[6],inactive
same,Potency,[7],inactive
CS(=O)(=O)c1ccc([C@@H](O)[C@@H](CO)NC(=O)C(Cl)Cl)cc1,Potency,[1],inactive
NS(=O)(=O)c1cc2c(cc1Cl)NC(C(Cl)Cl)NS2(=O)=O (configuration not stated),Potency,[1],inactive
CCCCS(=N)(=O)CCC(N)C(=O)O (configuration not stated),Potency,[1],inactive
OC(Cn1cncn1)(Cn1cncn1)c1ccc(F)cc1F,outcome,[2],inactive
same,outcome,[3],inactive
same,max response,[4],-2.01%
same,max response,[5],6.23% (inactive)
same,activity change % (negative = inhibition),[9],-14.2% (inactive)
same,Potency,[1],inactive
same,Potency,[6],inactive
same,Potency,[7],inactive
same,Potency,[8],inactive
same,Potency,[10],inactive
S=P(N1CC1)(N1CC1)N1CC1,outcome,[2],inactive
same,outcome,[3],inactive
same,activity change % (negative = inhibition),[9],-0.913% (inactive)
same,Potency,[1],inactive
same,Potency,[6],inactive
same,Potency,[7],inactive
same,Potency,[8],inactive
same,Potency,[10],inactive
COc1ccc2cc3[n+](cc2c1OC)CCc1cc2c(cc1-3)OCO2,outcome,[3],inactive
same,max response,[4],2.18%
same,max response,[5],-28% (inactive)
same,activity change % (negative = inhibition),[9],-20.8% (inactive)
same,Potency,[1],inactive
same,Potency,[6],inactive
same,Potency,[7],inactive
CC(=O)CC(c1ccccc1)c1c(O)c2ccccc2oc1=O (configuration not stated),outcome,[2],inactive
same,max response,[4],-2.55%
same,max response,[5],8.9% (inactive)
same,activity change % (negative = inhibition),[9],9.03% (inactive)
same,Potency,[1],inactive
same,Potency,[6],inactive
Cc1cc(NS(=O)(=O)c2ccc(N)cc2)no1,outcome,[2],inactive
same,outcome,[3],inactive
same,max response,[4],-9.35%
same,max response,[5],6.61% (inactive)
same,activity change % (negative = inhibition),[9],-2.53% (inactive)
same,Potency,[7],inactive
same,Potency,[8],inactive
Cc1nnc(NS(=O)(=O)c2ccc(N)cc2)s1,outcome,[2],inactive
same,outcome,[3],inactive
same,max response,[4],-2.81%
same,max response,[5],-2.27% (inactive)
same,activity change % (negative = inhibition),[9],-6.41% (inactive)
same,Potency,[1],inactive
same,Potency,[6],inactive
same,Potency,[7],inactive
same,Potency,[8],inactive
Cc1noc(NS(=O)(=O)c2ccc(N)cc2)c1C,outcome,[2],inactive
same,outcome,[3],inactive
same,max response,[4],9.97% and -11.9%
same,max response,[5],10.6% (inactive) and -8.28% (inactive)
same,Potency,[1],inactive
same,Potency,[6],inactive
same,Potency,[7],inactive
same,Potency,[8],inactive
COc1cc2ncnc(Nc3cccc(Cl)c3)c2cc1OC,Potency,[1],inactive
CC(C)C1CCC(C(=O)N[C@H](Cc2ccccc2)C(=O)O)CC1 (some centres not stated),Potency,[1],inactive
O=C(N[C@H](CO)[C@H](O)c1ccc([N+](=O)[O-])cc1)C(Cl)Cl,outcome,[2],inactive
same,outcome,[3],inactive
same,max response,[4],-5.3% and -7.21%
same,max response,[5],39.9% (inactive) and -11.1% (inactive)
same,activity change % (negative = inhibition),[9],0.142% (inactive) and 20.5% (inactive)
same,Potency,[6],inactive
Cc1ccnc2c1NC(=O)c1cccnc1N2C1CC1,outcome,[2],inactive
same,outcome,[3],inactive
same,max response,[4],-4.35%
same,max response,[5],11.4% (inactive)
same,activity change % (negative = inhibition),[9],-3.97% (inactive)
same,Potency,[1],inactive
same,Potency,[6],inactive
same,Potency,[7],inactive
same,Potency,[8],inactive
